Values joined by “and” are separate entries in the source; they are usually repeats but may differ in a detail not shown here. Equal entries are not always repeated. The whole screen tested about 6,400 compounds, of which about 610 (9.5%) were called active. No stated cut-off is given here; in the data, active means activity change below about -70%; inconclusive means no clear call, values can overlap the other calls; inactive means above that. What follows is part of a selection rich in actives, with near analogues and random picks from the rest. A structure can be active in one record and inactive in another.

The nature of this assay: T. gondii ME49Luc in HeLa cells, luciferase assay, 72 h, no IFN-y (AID 1259421). The note with it: stronger effect = lower value, concentration not given here.
On to `OC[C@@H](O)[C@@H](O[C@@H]1O[C@H](CO)[C@H](O)[C@H](O)[C@H]1O)[C@H](O)[C@@H](O)CO`, for which the activity change, negative = inhibition was 24% (inactive). Then `COc1ccc(C[C@H](C)NC[C@@H](O)c2ccc(O)c(NC=O)c2)cc1`, with 14.6% (inactive) and 0.747% (inactive). To `Cn1cnc(=N)c2[nH]cnc21` belongs 11% (inactive); to `COc1cc(O)cc([C@@H]2CC(=O)c3c(O)cc(O[C@@H]4O[C@H](CO)[C@@H](O)[C@H](O)[C@H]4O[C@@H]4O[C@@H](C)[C@H](O)[C@@H](O)[C@H]4O)cc3O2)c1`, 4.15% (inactive); to `COc1ccc(C[C@H](N)C(=O)N[C@@H]2[C@@H](CO)OC(n3cnc4c(N(C)C)ncnc43)[C@@H]2O)cc1` (some centres undefined), -80.4% (active) and -91% (active). Then `COC(=O)C(CCCN=C(N)N)NC(=O)CCCc1c(-c2ccccc2)[nH]c2c(F)cc(F)cc12` (centres undefined), with 11.7% (inactive); and `O=C(O)c1c(Sc2ccccc2)c2cc(Cl)ccc2n1Cc1ccc(Cl)cc1`, with -5.44% (inactive) and 8.39% (inactive); and `N#C/C(=C/c1ccc(O)c(O)c1)C(=O)NCCCc1ccccc1`, with -10.8% (inactive). For the compound `C=C1/C(=C/C=C2/CCC[C@]3(C)[C@@H]([C@H](C)CCCC(C)C)CC[C@@H]23)C[C@@H](O)C[C@@H]1O`, the activity change, negative = inhibition was -75.5% (active). Take `C[C@@H]1CCCN1CCc1cc2cc(-c3ccc(C#N)cc3)ccc2o1`: the activity change, negative = inhibition was 3.6% (inactive). Then `COc1cccc(O)c1O`, with -4.12% (inactive); and `CN1C(=O)C[C@@H](C(=O)N[C@@H](Cc2cnc[nH]2)C(=O)N2CCC[C@H]2C(N)=O)NC1=O`, with -66.5% (inactive). Then `CC(=O)N[C@@H](Cc1ccccc1)C(=O)O`, with 16.5% (inactive).

Take `CCC(C(=O)O)c1ccc(N2Cc3ccccc3C2=O)cc1` (centres undefined): the activity change, negative = inhibition is 122% (inactive). For `c1ccc(-c2nn3c(c2-c2ccnc4cc(OCCN5CCOCC5)ccc24)CCC3)nc1`, the activity change, negative = inhibition was -32.4% (inactive). With `CC(C)C(=O)Nc1ccc([N+](=O)[O-])c(C(F)(F)F)c1`, the activity change, negative = inhibition was 12.9% (inactive). Then `Nc1ccc(-c2ccc3ncc4ccc(=O)n(-c5cccc(C(F)(F)F)c5)c4c3c2)cn1`, with -76.7% (active); and `CC(=O)O[C@@H]1CC2C(C)(C)C(=O)C=C[C@]2(C)C2CC[C@@]3(C)[C@H](c4ccoc4)OC(=O)[C@H]4O[C@]43[C@@]21C` (some centres undefined), with 22.1% (inactive). As for `CC[C@@H](C(=O)[C@@H](C)[C@@H](O)[C@H](C)[C@@H]1O[C@@H]([C@@H](CC)C(=O)O)CC[C@@H]1C)[C@H]1OC2(C=C[C@@H](O)[C@]3(CC[C@@](C)(C4CC[C@](O)(CC)[C@H](C)O4)O3)O2)[C@H](C)C[C@@H]1C` (some centres undefined), the activity change, negative = inhibition is -90.6% (active). `C[C@]12CCC(=O)C=C1CCC1C2[C@@H](O)C[C@@]2(C)C1CC[C@]2(O)C(=O)CO` (some centres undefined): the activity change, negative = inhibition is -3.05% (inactive). To `C#C[C@]1(O)CC[C@H]2[C@@H]3CCC4=CC(=O)CC[C@@H]4[C@H]3CC[C@@]21CC` belongs -67.7% (inactive). As for `O=C(O)c1ccc(-c2c[nH]c3ncc(-c4ccccc4)cc23)cc1C1CCCC1`, the activity change, negative = inhibition is -82.2% (active).

With `CC(=O)Nc1nnc(S(N)(=O)=O)s1`, the activity change, negative = inhibition was 18.1% (inactive) and 14.1% (inactive). Take `NCCC(O)(P(=O)(O)O)P(=O)(O)O`: the activity change, negative = inhibition is -2.86% (inactive).

For the compound `Nc1nccc2c1ncn2[C@@H]1O[C@H](CO)C(O)C1O` (some centres undefined), the activity change, negative = inhibition was -4.71% (inactive).

With `CCCCCCOC(=O)/N=C(/N)c1ccc(NCc2nc3cc(C(=O)N(CCC(=O)OCC)c4ccccn4)ccc3n2C)cc1`, the activity change, negative = inhibition was 13.2% (inactive). To `CC(C)C1C(=O)N(S(C)(=O)=O)[C@@H]2CCN(C(=O)/C=C/CN3CCCCC3)[C@@H]12` (some centres undefined) belongs 12% (inactive); to `CCCCCS(=O)(=O)CCCCCCCCCCn1c(-c2ccc(O)cc2)c(C)c2cc(O)ccc21`, -63.6% (inactive) and -77.2% (active). Then `COc1ccc(CN(CCN(C)C)c2ncccn2)cc1`, with 10.1% (inactive) and 11.2% (inactive). To `COc1ccc(-c2cc(=O)c3c(O)cc(O[C@@H]4O[C@H](CO[C@H]5O[C@H](C)[C@@H](O)[C@H](O)[C@@H]5O)[C@@H](O)[C@H](O)[C@H]4O)cc3o2)cc1O` belongs 14.7% (inactive). Regarding `CC(C)C[C@@H](NC(=O)OCC1c2ccccc2-c2ccccc21)C(=O)O`, the activity change, negative = inhibition is 145% (inactive) and 359% (inactive). To `Cc1c[nH]c(=O)n(CCCN2CCN(c3ccccc3OCC(F)(F)F)CC2)c1=O` belongs 2.85% (inactive) and 2.68% (inactive); to `C=CCN1CCN(c2nc3ccccc3nc2C#N)CC1`, -7.28% (inactive) and 5.54% (inactive). As for `CCC(C(N)=O)c1ccccc1` (centres undefined), the activity change, negative = inhibition was -4.72% (inactive). Then `OC[C@@H](O)C(O)[C@@H](O)CO` (some centres undefined), with 8.06% (inactive). To `O=C(CNC(=O)c1ccc(Cl)cc1)NO` belongs 36.3% (inactive). Turning to `Nc1nc2c(sc(=O)n2[C@@H]2O[C@H](CO)[C@@H](O)[C@H]2O)c(=O)[nH]1`, the activity change, negative = inhibition is -8.34% (inactive). To `CC(C)C[C@H](N[C@@H](Cc1cncn1Cc1cc(Cl)cc(Cl)c1)C(=O)O)C(=O)O` belongs 6.67% (inactive); to `COc1c(CC(=O)c2cc3c(cc2O)OC(C)(C)C(O)C3)ccc2c1C=CC(C)(C)O2` (centres undefined), 16.9% (inactive). For `C#C[C@]1(O)CCC2C3CCC4=C(CCC(=O)C4)C3CC[C@@]21C` (some centres undefined), the activity change, negative = inhibition is -83.2% (active).

For `C#C[C@]1(OC(C)=O)CC[C@H]2[C@@H]3CCC4=C[C@@H](OC(C)=O)CC[C@@H]4[C@H]3CC[C@@]21C`, the activity change, negative = inhibition is -38.3% (inactive) and 1.4% (inactive).

In the case of `CN(C)N=Nc1ccc(C(=O)O)cc1`, the activity change, negative = inhibition is 17.4% (inactive). For `O=C(N[C@@H]1CC[C@@H](c2cccc(F)c2F)CN(CC(F)(F)F)C1=O)N1CCC(n2c(=O)[nH]c3ncccc32)CC1`, the activity change, negative = inhibition is 5.74% (inactive). As to `CCOC(=O)c1cnc2oc3ccc(O)cc3c2c1-c1ccccc1`, the activity change, negative = inhibition is 6.27% (inactive). Then `N#Cc1c(N)nc(SCc2csc(-c3ccc(Cl)cc3)n2)c(C#N)c1-c1ccc(OCCO)cc1`, with -62.2% (inactive); and `CC(C)c1c(O)ccc2c1CCC1C(C)(C)CCC[C@]21C` (some centres undefined), with 25.1% (inactive). To `Cn1c(C#N)ccc1-c1ccc2c(c1)C(C)(C)OC(=S)N2` belongs -80.3% (active); to `O=c1[nH]nc2c3c(cccc13)NC(CN1Cc3ccccc3C1)=N2`, 12.4% (inactive).

Take `C[C@@H]([C@@H](O)c1ccc(O)cc1)N1CCC(O)(c2ccccc2)CC1`: the activity change, negative = inhibition was 0.328% (inactive) and 9.44% (inactive). Then `CC(=O)C1C(=O)[C@@H]2[C@H]3c4c[nH]c5cccc(c45)C[C@H]3C(C)(C)N2C1=O` (some centres undefined), with -78.3% (active) and -0.858% (inactive); and `Cn1cc(C2=C(c3cn(CCCSC(=N)N)c4ccccc34)C(=O)NC2=O)c2ccccc21`, with -58% (inactive) and -88.3% (active).

For the compound `CC1(C)Oc2ccc(C#N)cc2C(N2CCCC2=O)C1O` (centres undefined), the activity change, negative = inhibition was 4.23% (inactive). `Nc1nc(Cl)nc2c1ncn2[C@H]1C[C@H](O)[C@@H](CO)O1`: the activity change, negative = inhibition was -37.2% (inactive).

As for `Nc1c2c(nc3ccccc13)CCCC2`, the activity change, negative = inhibition is -1.53% (inactive) and -2.1% (inactive).

As to `C#C[C@]1(OC(C)=O)CCC2C3CCC4=CC(=O)CC[C@@H]4C3CC[C@@]21C` (some centres undefined), the activity change, negative = inhibition is -79.9% (active) and -90.3% (active). To `C#C[C@]1(O)CCC2C3CCC4=CC(=O)CCC4C3C(=C)CC21CC` (some centres undefined) belongs 16.2% (inactive). As to `Cc1nc(NC(=O)N2CCC[C@H]2C(N)=O)sc1-c1ccnc(C(C)(C)C(F)(F)F)c1`, the activity change, negative = inhibition was -3.31% (inactive). Then `C[C@H](NC(=O)C(C)(C)Oc1ccc(C(F)(F)F)cn1)[C@@H](Cc1ccc(Cl)cc1)c1cccc(C#N)c1`, with -17.6% (inactive); and `Nc1ccccc1NC(=O)c1ccc(CNc2nccc(-c3cccnc3)n2)cc1`, with -79.8% (active) and -89.7% (active); and `CCC[C@@H](N[C@@H](C)C(=O)N1[C@@H](C(=O)O)C[C@@H]2CCCC[C@@H]21)C(=O)OCC`, with 10.1% (inactive). Then `COc1ccccc1OC(=O)C(C)c1ccc(CC(C)C)cc1` (centres undefined), with -39.2% (inactive); and `C[C@]12CCC3c4ccc(O)cc4CCC3C1CC[C@@H]2OC(=O)CCC1CCCC1` (some centres undefined), with -65.2% (inactive) and 3.38% (inactive); and `O=c1cc(N2CCNCC2)oc2c(-c3ccccc3)cccc12`, with -75.1% (active) and -94.2% (active). Then `CNC(=O)CN1CCC(Oc2cc3c(Nc4cccc(Cl)c4F)ncnc3cc2OC)CC1`, with -53.4% (inactive). For the compound `CC(=O)[C@@]1(O)CCC2C3CCC4=CC(=O)CC[C@]4(C)C3CC[C@@]21C` (some centres undefined), the activity change, negative = inhibition is 6.92% (inactive) and 3.13% (inactive). Then `CC(C)(C)C(=O)OCOC(=O)[C@@H]1N2C(=O)[C@@H](N=CN3CCCCCC3)[C@H]2SC1(C)C`, with 2.97% (inactive). Then `CC1=C(/C=C/C(C)=C/C=C/C(C)=C/C=O)C(C)(C)CCC1`, with 16.4% (inactive). Then `NC1(C(=O)O)CC1`, with 13.6% (inactive); and `CC(C)N1CCN(c2ccc(C(=O)c3c(-c4ccc(O)cc4)sc4cc(O)ccc34)cc2)CC1`, with -3.21% (inactive) and -13.9% (inactive); and `NC(N)=Nc1nc(CSCC/C(N)=N\S(N)(=O)=O)cs1`, with 15.8% (inactive) and 7.35% (inactive). On to `C=CCNC1=C2C[C@@H](C)C[C@H](OC)[C@H](O)[C@@H](C)/C=C(\C)[C@H](OC(N)=O)[C@@H](OC)/C=C\C=C(/C)C(=O)NC(=CC1=O)C2=O`, for which the activity change, negative = inhibition is -56% (inactive). Then `CCCCC(=O)O[C@]1(C(=O)CO)CCC2C3CCC4=CC(=O)CC[C@]4(C)C3[C@@H](O)C[C@@]21C` (some centres undefined), with 0.149% (inactive) and 0.816% (inactive).

In the case of `CCC[C@@H](NC(=O)N1C(=O)C(CC)(CC)[C@@H]1Oc1ccc(C(=O)N2CCN(C)CC2)cc1)c1ccc2c(c1)OCO2`, the activity change, negative = inhibition is 4.37% (inactive). For the compound `CCC(=O)OCC(=O)C1(OC(=O)CC)C(C)CC2C3CCC4=CC(=O)C=CC4(C)C3(Cl)C(O)CC21C` (centres undefined), the activity change, negative = inhibition is -2.98% (inactive).
